Consider 39 sequences from the supplement of paper PMC6555819.

One assay relates to PPARa:RXRa (NR concentration 270 nM, RXRa partner concentration 90 nM). Briefly: PBM binding z-score (relative to random genomic background probes); higher = stronger binding; sequences stand for … in GC…GCGATTGACAGCGTAGAATGAAGG
In a few lines: (§1)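 Custom Agilent 4×180K protein-binding microarrays carried double-stranded probes, each with a 34-nt variable region. These regions held direct-repeat seeds, single-nucleotide variants, half-site ablations and random human genomic background sequences. Ligand-free nuclear receptor dimers were incubated on the arrays for 1 h, antibodies against each partner (one per run) detected binding, and scanned fluorescence was regression-normalized. Binding z-scores take the random background probes as reference.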
The sequence CGAACTAGGTAACCAGGACAGTGAAGAGGTTGGA displayed a PBM binding z-score of 1.66.
With CGAACTAGGTCAAAGGACAGTTAAAGGCGACGTA, the PBM binding z-score is 5.58.
CGAACTAGGTCAAAGGACAGTGCAAGGCGACGTA had a PBM binding z-score of 5.41.
Same read-out and setting: next, CGAACTAGGTTACCAGGACAGTGAAGAGGTTGGA: 2.53; CGAACTAGGTCACCAGGAGAGTGAAGAGGTTGGA: 4.87; ATATGTAGGTTAGGGTCATCCAGAAAGTAGGGAA: 5.62.
CGAACTAGGTCACCCGGACAGTGAAGAGGTTGGA had a PBM binding z-score of 4.76.
ATATGTAGGTTTGGGTCATTCAGAAAGTAGGGAA came in with a PBM binding z-score of 3.1.
Still for that read-out and setting: next, CGAACTAGGTCAAAGGACAGGGAAAGGCGACGTA: 5.35; CGAACTAGGTCACAGGACAGTGAAAGGCGACGTA: 5.21; CGAAATAGGTCACCAGGACAGTGAAGAGGTTGGA: 5.9.
On the same count and under the same terms, next, CGAACTAGGTCGAAGGACAGTGAAAGGCGACGTA: 2.52; CGAACTAGTTCAAAGGACAGTGAAAGGCGACGTA: 1.62; ATATGTAGGTTATGGTCATTCAGAAAGTAGGGAA: 3.29.
The same measure, in the same setting: next, CGAACTAGGTTAAAGGACAGTGAAAGGCGACGTA: 3.82.
CGAACTAGGTCAAAGGACAGAGAAAGGCGACGTA had a PBM binding z-score of 5.58.
Still for that read-out and setting: next, CGAACTAGGTCACCAGGACAGTGATGAGGTTGGA: 4.96.
Turning to ATATGTAGGTTAGGGTCATGCAGAAAGTAGGGAA, the PBM binding z-score was determined as 5.74.
CGAACTAGGTCAAAGGACAGTGACAGGCGACGTA registered a PBM binding z-score of 5.56.
Sequence CGTACTAGGTCAAAGGACAGTGAAAGGCGACGTA registered a PBM binding z-score of 4.83.
Same read-out and setting: for ATACGTAGGTTAGGGTCATTCAGAAAGTAGGGAA the value was 4.88.
Still for that read-out and setting: for ATATGTAGGTTAGGGTCATTAAGAAAGTAGGGAA the value was 5.58; for CGAACTAGGTGACCAGGACAGTGAAGAGGTTGGA, 2.67; for CGAACTAGGTCATAGGACAGTGAAAGGCGACGTA, 5.07.
Sequence CGAGCTAGGTCAAAGGACAGTGAAAGGCGACGTA yielded a PBM binding z-score of 3.86.
In turn, ATATGTAGGTGAGGGTCATTCAGAAAGTAGGGAA showed a PBM binding z-score of 5.07.
The same measure, in the same setting: for ATAGGTAGGTTAGGGTCATTCAGAAAGTAGGGAA the value was 5.26; for AGATGTAGGTTAGGGTCATTCAGAAAGTAGGGAA, 5.24.
As for AAATGTAGGTTAGGGTCATTCAGAAAGTAGGGAA, the PBM binding z-score was 5.81.
The sequence CGAACTAGGTCAAAGGAAAGTGAAAGGCGACGTA showed a PBM binding z-score of 4.7.
The same measure, in the same setting: for CGAACTAGGTCACCAGGACATTGAAGAGGTTGGA the value was 5.35.
Sequence CGAACTAGGTCAAAGGACAGTCAAAGGCGACGTA displayed a PBM binding z-score of 5.68.
On the same count and under the same terms, for CGAAATAGGTCAAAGGACAGTGAAAGGCGACGTA the value was 5.96; for ATATGAAGGTTAGGGTCATTCAGAAAGTAGGGAA, 5.23.
As to ATATGTGGGTTAGGGTCATTCAGAAAGTAGGGAA, the PBM binding z-score worked out at 5.7.
CGAACTAGGTCAAAGGACAGTAAAAGGCGACGTA returned a PBM binding z-score of 5.67.
The sequence ATATGTAGGTTAGGGGCATTCAGAAAGTAGGGAA displayed a PBM binding z-score of 3.8.
On to CGAACTAGGTCACCAGGCCAGTGAAGAGGTTGGA, for which the PBM binding z-score was found to be 5.2.
Same read-out and setting: for CGAACTAGGTCACCAAGACAGTGAAGAGGTTGGA the value was 5.11.

A further assay has as its system PPARg:RXRa (NR concentration 180 nM, RXRa partner concentration 90 nM). The description is as above. In a few lines: as §1
Consider CGAACTAGGTAACCAGGACAGTGAAGAGGTTGGA, for which the PBM binding z-score is 2.32.
Still for that read-out and setting: next, CGAACTAGGTCAAAGGACAGTTAAAGGCGACGTA: 10.5; CGAACTAGGTCAAAGGACAGTGCAAGGCGACGTA: 10.3.
CGAACTAGGTTACCAGGACAGTGAAGAGGTTGGA: the PBM binding z-score stood at 3.94.
Still for that read-out and setting: next, CGAACTAGGTCACCAGGAGAGTGAAGAGGTTGGA: 8.26; ATATGTAGGTTAGGGTCATCCAGAAAGTAGGGAA: 8.03.
CGAACTAGGTCACCCGGACAGTGAAGAGGTTGGA showed a PBM binding z-score of 8.61.
Take ATATGTAGGTTTGGGTCATTCAGAAAGTAGGGAA: the PBM binding z-score came to 2.34.
In turn, CGAACTAGGTCAAAGGACAGGGAAAGGCGACGTA gave a PBM binding z-score of 10.4.
In turn, CGAACTAGGTCACAGGACAGTGAAAGGCGACGTA returned a PBM binding z-score of 8.8.
The same measure, in the same setting: for CGAAATAGGTCACCAGGACAGTGAAGAGGTTGGA the value was 8.44.
The sequence CGAACTAGGTCGAAGGACAGTGAAAGGCGACGTA yielded a PBM binding z-score of 5.13.
CGAACTAGTTCAAAGGACAGTGAAAGGCGACGTA: the PBM binding z-score came out at 2.23.
On to ATATGTAGGTTATGGTCATTCAGAAAGTAGGGAA, for which the PBM binding z-score turned out to be 4.98.
Still for that read-out and setting: next, CGAACTAGGTTAAAGGACAGTGAAAGGCGACGTA: 7.8; CGAACTAGGTCAAAGGACAGAGAAAGGCGACGTA: 10.3; CGAACTAGGTCACCAGGACAGTGATGAGGTTGGA: 8.57.
The same measure, in the same setting: for ATATGTAGGTTAGGGTCATGCAGAAAGTAGGGAA the value was 7.7; for CGAACTAGGTCAAAGGACAGTGACAGGCGACGTA, 10.5; for CGTACTAGGTCAAAGGACAGTGAAAGGCGACGTA, 9.74.
ATACGTAGGTTAGGGTCATTCAGAAAGTAGGGAA: the PBM binding z-score was found to be 2.96.
ATATGTAGGTTAGGGTCATTAAGAAAGTAGGGAA registered a PBM binding z-score of 7.9.
Still for that read-out and setting: next, CGAACTAGGTGACCAGGACAGTGAAGAGGTTGGA: 3.98.
On to CGAACTAGGTCATAGGACAGTGAAAGGCGACGTA, for which the PBM binding z-score was found to be 9.06.
CGAGCTAGGTCAAAGGACAGTGAAAGGCGACGTA had a PBM binding z-score of 5.44.
ATATGTAGGTGAGGGTCATTCAGAAAGTAGGGAA registered a PBM binding z-score of 7.86.
The same measure, in the same setting: for ATAGGTAGGTTAGGGTCATTCAGAAAGTAGGGAA the value was 5.56; for AGATGTAGGTTAGGGTCATTCAGAAAGTAGGGAA, 7.27.
The same measure, in the same setting: next, AAATGTAGGTTAGGGTCATTCAGAAAGTAGGGAA: 8.25; CGAACTAGGTCAAAGGAAAGTGAAAGGCGACGTA: 8.32; CGAACTAGGTCACCAGGACATTGAAGAGGTTGGA: 8.44.
CGAACTAGGTCAAAGGACAGTCAAAGGCGACGTA: the PBM binding z-score worked out at 10.2.
Same read-out and setting: next, CGAAATAGGTCAAAGGACAGTGAAAGGCGACGTA: 9.28.
Same read-out and setting: next, ATATGAAGGTTAGGGTCATTCAGAAAGTAGGGAA: 4; ATATGTGGGTTAGGGTCATTCAGAAAGTAGGGAA: 7.6.
CGAACTAGGTCAAAGGACAGTAAAAGGCGACGTA had a PBM binding z-score of 9.93.
On to ATATGTAGGTTAGGGGCATTCAGAAAGTAGGGAA, for which the PBM binding z-score stood at 5.77.
On the same count and under the same terms, next, CGAACTAGGTCACCAGGCCAGTGAAGAGGTTGGA: 8.64.
For the sequence CGAACTAGGTCACCAAGACAGTGAAGAGGTTGGA, the PBM binding z-score is 8.16.
